About 730 (0.35%) of roughly 210,000 compounds were called active. Entries that show only a call come without a potency. Roughly 1% stayed inconclusive and do not appear here. Calls come from the whole dose curve; as a rule, active = well fitted inhibition curve with a large enough effect; inconclusive = small, poorly fitted or top-dose-only effect; inactive = no such curve, though single readings can be large or run the other way. The full list was thinned out, with actives kept by preference.
Potency is the fitted concentration of half-maximal effect.

This test can be described thus: qHTS Assay for Identifying the Cell-Membrane Permeable IMPase Inhibitors: Potentiation with Lithium.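 Note: IP1 builds up when IMPase is blocked and the TR-FRET signal falls; nearly all actives have a fitted effect of over 50% in size.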 The conditions noted are these: CHO-M1 cells, IP1 TR-FRET (IP-One), carbachol + lithium; series mostly up to 59.4 µM. From the text: NIH Chemical Genomics Center [NCGC]
NIH Molecular Libraries Probe Production centers Network [MLPCN]
Assay Submitter (PI): Wei Zheng
Lithium has been widely used for the treatment of bipolar disorder. But lithium has a narrow therapeutic index and it can cause side effects such as thirst, weight gain, tremor, polyuria and memory problems. Although the mechanism for lithium action in treatment of bipolar disorder is still not fully understood, inhibition of inositol monophosphatase (IMPase) and the subsequent depletion of the inositol pool in living cells have been implicated as the primary therapeutic benefit of lithium therapy. Therefore, a selective IMPase inhibitor with reduced side effects might be a good drug candidate to replace lithium for the treatment of bipolar disorder. Several IMPase inhibitors have been discovered previously. However, they are not suitable for therapeutic use because of their poor cell membrane penetrability or oral bioavailability; the development of new cell-permeable IMPase inhibitors is needed.
IMPase catalyzes the hydrolysis of inositol-1-phosphate (IP1) to release free inositol. Binding of an agonist to a Gq coupled GPCR results in the activation of PLC, which hydrolyzes the PIP2 to form inositol-1,4,5-trisphosphate (IP3) and diacyl glycerol (DAG). While DAG activates protein kinase C (PKC), IP3 triggers the elevation of intracellular free Ca2+. The IP3 is very rapidly inactivated by hydrolysis to IP2, IP1 and then inositol by a series of enzymes including IMPase. Free inositols are used for synthesis of PI and thus start another inositol cycle.
To identify new cell-permeable IMPase inhibitors, we developed a cell-based IMPase assay in which the cytosolic IP1 is measured by a time-resolved fluorescence resonance energy transfer (TR-FRET) assay. In this assay, an IP1 specific antibody is used to detect the labeled IP1 tracer. When the cell lysate contains the elevated IP1 due to the inhibition of IMPase, the TR-FRET between the labeled antibody and IP1 tracer is disrupted resulting in a reduction in the total signal. Since the TR-FRET is used, this cell-based assay is a homogenous assay without cell wash and medium change that is suitable for assay miniaturization and HTS. In this particular assay, a small amount of lithium is added to potentiate the response of weak activators.
NCGC Assay Protocol Summary:
A Chinese hamster ovary (CHO) cell line stably expressing the M1 receptor (CHO-M1) was obtained from ATCC and maintained in F-12 Kaighn's media (Invitrogen, Carlsbad, CA) supplemented with 10 % FBS, 100 units/ml penicillin, 100 ug/ml streptomycin and 250 ug/ml geneticin at 37C, 5% CO2 in a humidified atmosphere. Before the assay, aliquots of cells were frozen and stored at -135C. The assay was performed in 1536-well format. Data are reported for both the ratio of the two emission wavelengths, and also for the component 'donor' channel, Em2=620. […] AC50 values were determined from concentration-response data modeled with the standard Hill equation.
(1) Frozen CHO-M1 cells were thaw, washed once with fresh media and resuspended in F12K media containing 10% FBS, 100 units/ml penicillin and 100 ug/ml streptomycin. Cells were plated at 4ul/well (2000 cells) in white, tissue culture treated 1536-well plates, and then cultured at 37C, 5 % CO2 for 16 to 30 hours.
(2) Add 23 nl/well of compound in DMSO solution. The final titration for each compound was between 0.6 nM and 46 uM.
(4) Incubation at 37C, 5 % CO2 for 30 min.
(5) Add 1 ul/well of d2-conjugated IP1 (d2-IP1) and 1 ul/well of Eu+ cryptate conjugated anti-IP1 antibody (Eu+-Ab) prepared in the cell lysis buffer, both from the IP-One kit (Cisbio, MA).
(6) Incubate at room temperature for 10 minutes.
(7) Detect the assay plate (Ex = 320, Em1 =665 and Em2 620) in a ViewLux plate reader.
In the case of `COc1cccc(Cn2c(=O)c(C)nc3cnc(Oc4ccccc4)nc32)c1`, the Potency entry is “inactive”.

On to `COC(=O)C(C(=O)OC)C1c2ccccc2C=C(C2CC2)N1C(=O)OC` (configuration not stated), for which the Potency entry was “inactive”.

In the case of `CC(C)(C)OC(=O)NCCCC1=CC2=CC(=O)C(C)(OC(=O)c3ccco3)C(=O)C2=CO1` (configuration not stated), the Potency entry was “inactive”.

In the case of `COc1ccc(CCCOC(Cn2ccnc2)c2ccc(OC)cc2)cc1` (configuration not stated), the Potency result is “inactive”.

For `COC(=O)CSc1nc(C2CC2)nc2ccccc12`, the Potency result was “inactive”.

As for `CC(=O)c1sc2nc(SCC(=O)N3CCCCC3)[nH]c(=O)c2c1C`, the Potency is 11.2 µM (active).

`CCCCCCCC1=Cc2ccc(F)cc2C(C(C(=O)OC)C(=O)OC)N1C(=O)OC` (configuration not stated): the Potency result was “inactive”.

Regarding `COC(=O)c1sc(=S)n(-c2ccccc2)c1N`, the Potency result is “inactive”.

As to `C/C=C(\C)C(=O)OC1C(OC(=O)C2(C)OC2C)c2cc3ccc(=O)oc3cc2OC1(C)C` (configuration not stated), the Potency entry was “inactive”.

Regarding `O=C(CSc1nc(C2CC2)nc2ccccc12)Nc1ccc2c(c1)OCCO2`, the Potency result was “inactive”.

As to `COc1ccc(-c2nc3cnc(N(C)C)nc3n(Cc3cccs3)c2=O)cc1`, the Potency result is “inactive”.

Regarding `COc1cccc([C@@H]2Oc3ccc(Br)cc3C(=O)[C@H]2OC(=O)NCCc2ccc(OC)c(OC)c2)c1`, the Potency result was “inactive”.

Turning to `O=C(O)COc1ccc(-c2nccc(-c3cccs3)n2)cc1`, the Potency was 10 µM (active).

On to `CCCCCCCC/C=C\CCCCCCCC(=O)OC[C@H](CO)OC(C)=O`, for which the Potency result was “inactive”.

In the case of `Cc1cc(NCc2ccco2)n2c(nc3ccccc32)c1C#N`, the Potency entry is “inactive”.

For `CCOC(=O)c1c(-c2ccc(C)cc2C)csc1NC(=O)CSc1nnnn1C`, the Potency entry was “inactive”.

`C[C@H]1Cc2c(COc3ccccc3)nc3c(c2CO1)CN(C(=O)NCc1ccco1)CC3`: the Potency entry was “inactive”.

`CCOC(=O)Cn1c(N)c(C(=O)OC)sc1=S`: the Potency entry was “inactive”.

In the case of `CC(=O)Nc1cc2ccc(OC(C)=O)cc2oc1=O`, the Potency was 8.91 µM (active).

Take `CCCCC/C=C\C/C=C\CCCCCCCCCC(=O)O`: the Potency result is “inactive”.

For `O=C1C(=O)N(CCN2CCOCC2)C(c2ccccn2)/C1=C(/O)c1ccc(Cl)cc1` (configuration not stated), the Potency result was “inactive”.

`NC(=O)c1sc(-c2ccsc2)cc1N`: the Potency result was “inactive”.

`Cn1c(-c2ccco2)nc2cc3ccccc3cc21`: the Potency result was “inactive”.

In the case of `CN(C)c1nc(-c2cccnc2)nc(-c2ccc(Cl)cc2)c1C#N`, the Potency is 7.94 µM (active).

Consider `COc1ccc2c(c1)O[C@@H](c1ccc3c(c1)OCO3)[C@H](OC(=O)NCc1ccco1)C2=O`, for which the Potency result was “inactive”.

On to `O=C(Nc1c(-c2ccccc2)nc2c(Br)cc(Br)cn12)c1ccco1`, for which the Potency is 10 µM (active).

As for `CCOC(=O)c1c(C)[nH]c2c1-c1ccccc1C(=O)C2=O`, the Potency entry is “inactive”.

Regarding `COC(=O)C1=C(C(=O)OC)[C@@H]2N(C)c3ccccc3[C@@]23C[C@@H](C(=O)OC)N(S(=O)(=O)c2ccc(Br)cc2)C3=N1`, the Potency entry is “inactive”.

For `CCOC(=O)c1c(NC(=O)CSc2nnc(Cc3csc(N)n3)n2C)sc(C)c1C`, the Potency entry is “inactive”.

`CCCCC/C=C\C/C=C\C/C=C\CCCCCCC(N)=O`: the Potency result was “inactive”.

For the compound `NNc1nnc(NN)c2ccccc12`, the Potency entry is “inactive”.

Consider `C=CCOC(=O)NC(c1ccc(F)c(F)c1)C(C(=O)COC)C(=O)OC` (configuration not stated), for which the Potency result was “inactive”.

Regarding `CC(N)(C(=O)O)c1ccc(-c2nn[nH]n2)cc1` (configuration not stated), the Potency result was “inactive”.

For the compound `CCOC(=O)c1ccc(NC2Nc3cc(C)nn3S2)cc1` (configuration not stated), the Potency is 10 µM (active).

Take `C=CC1(C)CC(=O)C2(O)C(C)(O1)C(OC(C)=O)C(O)C1C(C)(C)CCC(O)C12C` (configuration not stated): the Potency entry is “inactive”.

With `CCOC(=O)C1=C(C)c2ccccc2OC1(C)C(=O)OCC` (configuration not stated), the Potency result was “inactive”.

For `COC(=O)C1=C(C(=O)OC)[C@@H]2N(C)c3ccccc3[C@@]23C[C@@H](C(=O)OC)N(C(=O)c2ccco2)C3=N1`, the Potency entry was “inactive”.

As for `Brc1ccc(C2=NCCC(c3ccccc3)O2)cc1` (configuration not stated), the Potency result is “inactive”.

Turning to `CCOC(=O)c1c(C)nc(-c2ccccc2)nc1NC(=O)C(C)C`, the Potency entry was “inactive”.

For the compound `CCCCCCCC[C@@H](O)/C=C/C=C/C=C\[C@@H](O)CCCC(=O)O`, the Potency result is “inactive”.

For `COC/C=C/C1=CC2=CC(=O)C(C)(OC(=O)CCC(=O)OC)C(=O)C2=CO1` (configuration not stated), the Potency result is “inactive”.

On to `CCN1C(=O)N[C@@H](c2ccccc2)C(C(=O)OC)=C1C`, for which the Potency result was “inactive”.

With `COc1ccc2c(c1)O[C@@H](c1ccc3c(c1)OCO3)[C@H](OC(=O)NCCc1ccc(OC)c(OC)c1)C2=O`, the Potency entry is “inactive”.

For `COc1cc(OC)c2c(-c3cccc(-c4cccc(N)c4)c3)cc(=O)oc2c1`, the Potency result is “inactive”.

On to `Cc1ccc(NC(=O)O[C@@H]2C(=O)c3cc(Br)ccc3O[C@H]2c2ccc3c(c2)OCO3)cc1Br`, for which the Potency result was “inactive”.

As to `COc1ccc(-c2nc3cnc(OC)nc3n(Cc3ccc(F)cc3)c2=O)cc1`, the Potency was 5.62 µM (active).

In the case of `Cc1c(Cc2ccccc2)c(=O)oc2cc(OCC(N)=O)ccc12`, the Potency result was “inactive”.

For the origin of these results see PubChem BioAssay AID1457 (National Center for Advancing Translational Sciences (NCATS), 2008).
